Screens: PubChem BioAssay, several laboratories
In the library only some 3.7% were active in any assay of this set; here they are far more common.
tim23-1 inh: growth inhibitors of tim23-1 mutant yeast; S. cerevisiae tim23-1 growth, BacTiter-Glo luminescence, 24 h; inhibition, % at 20 µM; 330,000 tested, 1.3% active; AID 463212;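 active = growth inhibition of the mutant yeast at or above 50%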;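 note: temperature-sensitive mutant grown at 25 °C; plate controls were DMSO-treated mutant yeast for no effect and medium wells lacking yeast for full effect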
TIM10 inh: inhibits growth of TIM10 yeast strain; inhibition, % at 10 µM; S. cerevisiae TIM10 strain growth, BacTiter-Glo luminescence, 24 h; 330,000 tested, 1.4% active; AID 463195;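 active = inhibition of 40% or more at the single tested concentration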;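 note: wild-type TIM10 isogenic control strain grown at permissive 25 °C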
PfHsp90 set2: growth inhibition of yeast expressing Plasmodium Hsp90. S. cerevisiae expressing PfHsp90, BacTiter-Glo ATP, 48 h; yeast lacking PDR1 and PDR3 efflux regulators. inhibition, % at 9.4 µM. 310,000 tested, 0.32% active. AID 504621;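 active = every replicate shows inhibition above about 80%, whatever the replicate mean, limit read from the data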;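 note: 0% = DMSO neutral controls and 100% = 20 µM radicicol positive controls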
Rce1 inhib: inhibitors of yeast Ras-converting enzyme; yeast membranes, quenched prenylated peptide cleavage fluorescence; calls only; 290,000 tested, 0.27% active; AID 2563;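 active = fall in fluorescence gain of 50% or more versus controls, with final raw signal at or below 3038400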;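 note: plate controls were neutral control wells for no effect and wells lacking membranes for full effect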
Target sequence (Q03530 whole entry, looked up): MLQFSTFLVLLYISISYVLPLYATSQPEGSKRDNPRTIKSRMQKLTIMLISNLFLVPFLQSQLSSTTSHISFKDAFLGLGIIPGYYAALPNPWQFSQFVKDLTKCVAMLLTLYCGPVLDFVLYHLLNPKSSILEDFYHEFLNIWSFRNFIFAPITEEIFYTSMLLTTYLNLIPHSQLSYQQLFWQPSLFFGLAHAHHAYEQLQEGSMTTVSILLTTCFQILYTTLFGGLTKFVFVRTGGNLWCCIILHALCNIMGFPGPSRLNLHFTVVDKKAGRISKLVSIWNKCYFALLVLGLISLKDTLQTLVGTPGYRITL
tim10-1 inh: growth inhibitors of tim10-1 mutant yeast; S. cerevisiae tim10-1 ts strain growth, BacTiter-Glo, 24 h; inhibition, % at 20 µM; AID 463190; 330,000 tested, 2.2% active;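 active = inhibition of at least 40%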;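 note: mutant grown at 25 °C; 0% = DMSO wells with yeast and 100% = wells holding no yeast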
TIM10 conf: TIM10 yeast growth inhibition, confirmed. shares compounds with TIM10 inh. S. cerevisiae tim10 strain growth, BacTiter-Glo luminescence, 24 h. inhibition, % at 10 µM. 4,600 tested, 63% active;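 active = inhibition of yeast growth at or above a set limit in either of two replicates at 10 µM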;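 note: this counterscreen used the strain with wild-type TIM10; 0% = yeast with DMSO and 100% = medium wells lacking yeast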
tim23-1 conf: tim23-1 yeast growth inhibition, confirmed | inhibition, % at 20 µM | shares compounds with tim23-1 inh | 4,400 tested, 83% active | S. cerevisiae tim23-1 growth, BacTiter-Glo luminescence, 24 h;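 active = inhibition above about 39% in either of two replicate wells at 20 µM, limit read from the data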;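 note: temperature-sensitive tim23-1 mutant grown at 25 °C; 0% = DMSO wells with yeast and 100% = medium wells without yeast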
* = called active by the depositor; i = inactive; · = no result shown.

SMILES	tim23-1 inh	TIM10 inh	PfHsp90 set2	Rce1 inhib	tim10-1 inh	TIM10 conf	tim23-1 conf
CCCCN=Cc1sc2ccc(OCC)cc2c1O	57.7*	43.3*	·	i	30.8	27.5*	53.7*
CCc1c(C)nc(SCC(=O)Nc2nc(-c3ccc(OC)cc3)cs2)[nH]c1=O	-0.5	3.6	-5.7	i	-13.5	·	·
CN(C)c1ccc(N=C/C=C2/N(C)c3ccccc3C2(C)C)cc1	·	·	13.6	i	·	·	·
C=CCNC(=S)N/N=C/c1ccc(N(CC)Cc2ccccc2)cc1	40.7	33.7	12.4	i	26.3	·	·
CC12CCC(C(=O)N3CCCc4ccccc43)(OC1=O)C2(C)C (stereo not given)	21.1	-9.8	17.0	i	27.4	·	·
O=C(Nc1ccc2oc(-c3ccccc3)nc2c1)c1cccs1	53.3*	72.8*	24.7	i	23.1	-1.1	75.7*
COc1ccc(NC(=O)CSCC(=O)Nc2nnc(CC(C)C)s2)cc1	1.1	6.1	-7.6	i	6.3	·	·
CCC(C)c1ccccc1NC(=S)NC(=O)c1ccco1 (stereo not given)	53.8*	40.9*	43.0	i	34.7	24.9	36.5
CC1(C)CC(=O)C=C(Nc2ccc(C(=O)O)c(O)c2)C1	-1.8	3.3	1.9	i	3.4	·	·
Cc1cc(C)nc(SCc2ccc(C(=O)N/N=C/c3cccc(O)c3O)cc2)n1	60.5*	56.0*	53.4	i	25.5	47.0*	56.5*
Cc1ccc(NC(=O)c2cc(N3C(=O)CCC3=O)ccc2N2CCOCC2)cc1	3.9	13.1	-2.0	i	3.7	·	·
Cc1c(C(=O)NCCCN2CCCCC2)oc2ccc3c(c12)C(O)CC1(CCCCC1)O3 (stereo not given)	4.3	-3.8	32.5	i	-8.1	·	·
COc1ccc2nc(NC(=O)c3cc(C)oc3C)sc2c1	33.7	28.2	41.8	·	29.7	·	·
CC(C)(C)c1cc(C(=O)N/N=C/c2ccccc2O)n(-c2ccccc2)n1	59.0*	58.6*	-77.4	i	38.3	-18.0	56.1*
O=C(NC1=NCCS1)c1sc2ccccc2c1Cl	72.8*	46.1*	30.1	i	35.7	37.1*	80.1*
CCc1cccc2c(C(=O)CCl)c[nH]c12	53.9*	42.0*	-75.9	i	29.5	27.5	54.0*
N#CCCN(C(=O)COC(=O)COc1ccccc1Cc1ccccc1)c1ccccc1	28.4	24.2	·	·	19.8	·	·
CCOCC(=O)Nc1cc(C(=O)Nc2ccccc2)ccc1Cl	60.3*	53.7*	7.3	i	19.2	45.0*	67.4*
Cc1cc(OCC(O)CN2CCCC2)cc(C)c1Cl (stereo not given)	-6.6	-2.2	0.4	i	-0.8	·	·
O/C(=C\c1nc2ccccc2nc1/C=C(\O)c1ccccc1)c1ccccc1	63.5*	44.6*	-8.3	i	37.3	53.5*	67.5*
COc1ccc(C)cc1NC(=O)C1CC(=O)N(CCc2ccccc2)C1 (stereo not given)	19.1	6.3	7.6	i	24.6	·	·
O=C(Nc1ccc2c(c1)nc1n2CCN(Cc2ccccc2)C1)c1cccs1	53.2*	66.7*	-4.8	i	28.1	57.4*	73.3*
CN(C)S(=O)(=O)c1cccc(NC(=O)c2ccc3nccnc3c2)c1	7.5	22.4	9.0	i	7.9	·	·
COCc1cc(=O)[nH]c(SCCS(=O)(=O)c2ccc(Cl)cc2Cl)n1	57.7*	43.8*	-17.0	i	31.0	35.1*	28.2
Cn1c(SCc2ccc(Br)cc2)nnc1-c1cccs1	56.6*	56.7*	-16.6	i	36.7	29.7*	61.4*
N#CC(c1ccccc1)N(CCCCl)C(=O)c1ccccc1 (stereo not given)	12.6	6.6	-14.9	i	25.0	·	·
Cc1ccc(S(=O)(=O)NCCC(=O)OCC(=O)N2CCCC2=O)cc1C	17.3	11.4	-10.4	i	7.3	·	·
Cc1ccc(NC(=O)c2cc(C)n(-c3ccccc3)c2C)cc1	51.5*	50.4*	8.0	i	34.1	-22.1	58.2*
Cc1c(CCO)c(=O)n(-c2ccccc2)n1S(=O)(=O)c1ccc(Cl)cc1	5.6	12.5	24.0	i	20.3	·	·
